Drawing on PubChem BioAssay (EPA / NIEHS), this text covers AC50 and outcome for 4 compounds.

One may read the AC50 as the concentration giving half of the maximal activity seen.

Holding throughout (details): mRNA level, 48 h; actives raise or lower the signal
Read-out in test [1]: Cytochrome P450 (CYP2B6), CYP2B6 (gene 1555)
The experiment in a line: LTEA_HepaRG_CYP2B6: Life Technologies and Expression Analysis (LTEA) Assay for Cytochrome P450 (CYP2B6) using HepaRG (AID 2283481). The method, boiled down: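 HepaRG cells plated 48 h, switched to serum-free induction medium, then dosed 48 h (8 points, half-log from 100 uM, 0.5% DMSO). RNA isolated; CYP2B6 expression measured by qRT-PCR; gain or loss fitted relative to DMSO.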

Read-out in test [2]: Cytochrome P450 2C19 (Homo sapiens) (UniProt P33261)
The experiment in a line: LTEA_HepaRG_CYP2C19: Life Technologies and Expression Analysis (LTEA) Assay for CYP2C19 using HepaRG (AID 2283482). An outline of the steps:
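Transcript levels of CYP2C19 were quantified by qRT-PCR after HepaRG cells were treated for 48 hours with test chemicals up to 100 uM (eight half-log concentrations, 0.5% DMSO vehicle). Gain or loss of signal was fitted relative to DMSO.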

Read-out in test [3]: CYP2C8 (gene 1558)
The experiment in a line: LTEA_HepaRG_CYP2C8: Life Technologies and Expression Analysis (LTEA) Assay for CYP2C8 using HepaRG (AID 2283483). An outline of the steps: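 Differentiated HepaRG cells in serum-free induction medium exposed 48 h in duplicate to 8 half-log concentrations from 100 uM in 0.5% DMSO. CYP2C8 mRNA by qRT-PCR normalized to ACTB, GAPDH, POLR2A; bidirectional fit versus DMSO.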

Read-out in test [4]: CYP2E1 (gene 1571)
The experiment in a line: LTEA_HepaRG_CYP2E1: Life Technologies and Expression Analysis (LTEA) Assay for CYP2E1 using HepaRG (AID 2283485). The method, boiled down: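 HepaRG cells, plated 48 h, then exposed 48 h in serum-free induction medium to eight half-log concentrations from 100 uM in 0.5% DMSO, duplicate. CYP2E1 mRNA by qRT-PCR, normalized to ACTB/GAPDH/POLR2A; bidirectional fit versus DMSO.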

Read-out in test [5]: CYP4A11 (gene 1579)
The experiment in a line: LTEA_HepaRG_CYP4A11: Life Technologies and Expression Analysis (LTEA) Assay for CYP4A11 using HepaRG (AID 2283486). An outline of the steps:
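HepaRG, 48 h chem exposure, 8 conc (100 uM top, half-log), 0.5% DMSO vehicle; qRT-PCR readout, housekeeping-gene normalized; bidirectional curve fit vs DMSO baseline.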

Read-out in test [6]: DNA damage-inducible transcript 3 (DDIT3), DDIT3 (gene 1649)
The experiment in a line: LTEA_HepaRG_DDIT3: Life Technologies and Expression Analysis (LTEA) Assay for DNA damage-inducible transcript 3 (DDIT3) using HepaRG (AID 2283488). An outline of the steps: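 HepaRG cells, 48 h after plating, exposed 48 h in serum-free induction medium to 8 half-log concentrations up to 100 uM in 0.5% DMSO, in duplicate. DDIT3 mRNA measured by TaqMan qRT-PCR, normalized to ACTB, GAPDH and POLR2A. Fitted bidirectionally against DMSO.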

Read-out in test [7]: Pro-epidermal growth factor (Homo sapiens) (UniProt P01133)
The experiment in a line: LTEA_HepaRG_EGF: Life Technologies and Expression Analysis (LTEA) Assay for Epidermal growth factor (EGF) using HepaRG (AID 2283489). An outline of the steps: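 HepaRG, 48 h dosing, 100 uM top, half-log x8, 0.5% DMSO. Readout: TaqMan qRT-PCR (Fluidigm array), housekeeping-normalized. Gain or loss of signal fit vs DMSO.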

Read-out in test [8]: Ezrin (EZR), EZR (gene 7430)
The experiment in a line: LTEA_HepaRG_EZR: Life Technologies and Expression Analysis (LTEA) Assay for Ezrin (EZR) using HepaRG (AID 2283491). The method, boiled down:
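EZR transcript levels came from Fluidigm qRT-PCR and were normalized to three housekeeping genes after 48 h chemical exposure of HepaRG cells. Dosing used an 8-point half-log series with a 100 uM top concentration in 0.5% DMSO, tested in duplicate; both directions were fitted versus vehicle.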

Read-out in test [9]: Cytochrome P450 3A7 (Homo sapiens) (UniProt P24462)
The experiment in a line: LTEA_HepaRG_CYP3A7: Life Technologies and Expression Analysis (LTEA) Assay for CYP3A7 using HepaRG (AID 2283492). An outline of the steps:
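Human HepaRG liver cells, 48 h post-plating, switched to serum-free induction medium and exposed in duplicate for 48 h. Dosing: 100 uM top, half-log dilutions, 8 points, 0.5% DMSO vehicle. Read-out: CYP3A7 mRNA, gain or loss fitted against DMSO baseline.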

Read-out in test [10]: CYP3A5 (gene 1577)
The experiment in a line: LTEA_HepaRG_CYP3A5: Life Technologies and Expression Analysis (LTEA) Assay for CYP3A5 using HepaRG (AID 2283493). An outline of the steps: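 HepaRG cells, plated 48 h then in serum-free induction medium, dosed in duplicate for 48 h with eight half-log concentrations up to 100 uM in 0.5% DMSO. Gene mRNA by Fluidigm TaqMan qRT-PCR, normalized to ACTB, GAPDH, POLR2A.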

Read-out in test [11]: Fatty Acid-Binding Protein 1 (FABP1), FABP1 (gene 2168)
The experiment in a line: LTEA_HepaRG_FABP1: Life Technologies and Expression Analysis (LTEA) Assay for Fatty Acid-Binding Protein 1 (FABP1) using HepaRG (AID 2283494). The method, boiled down: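 Differentiated human HepaRG cells exposed 48 h in serum-free induction medium to eight half-log concentrations up to 100 uM (0.5% DMSO), duplicate. FABP1 mRNA by qRT-PCR, normalised to ACTB, GAPDH, POLR2A; bidirectional fitting against DMSO.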

Read-out in test [12]: Cytochrome P450 4A22 (Homo sapiens) (UniProt Q5TCH4)
The experiment in a line: LTEA_HepaRG_CYP4A22: Life Technologies and Expression Analysis (LTEA) Assay for Cytochrome P450 4A22 (CYP4A22) using HepaRG (AID 2283495). An outline of the steps: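 Readout is CYP4A22 transcript induction or loss, quantified by qRT-PCR and normalized to ACTB, GAPDH and POLR2A. Human HepaRG cells receive test chemicals for 48 h at eight half-log concentrations from 100 uM in 0.5% DMSO.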

Read-out in test [13]: Cytochrome P450 7A1 (Homo sapiens) (UniProt P22680)
The experiment in a line: LTEA_HepaRG_CYP7A1: Life Technologies and Expression Analysis (LTEA) Assay for Cytochrome P450 7A1 (CYP7A1) using HepaRG (AID 2283496). An outline of the steps: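 HepaRG cells plated 48 h, then switched to serum-free induction medium and exposed in duplicate for 48 h to 8-point half-log series from 100 uM in 0.5% DMSO. CYP7A1 mRNA by qRT-PCR (TaqMan), normalized to ACTB/GAPDH/POLR2A; bidirectional fit versus DMSO.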

Read-out in test [14]: Glutathione S-Transferase (GSTA2), GSTA2 (gene 2939)
The experiment in a line: LTEA_HepaRG_GSTA2: Life Technologies and Expression Analysis (LTEA) Assay for Glutathione S-Transferase (GSTA2) using HepaRG (AID 2283497). The method, boiled down: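 Differentiated human HepaRG cells were exposed in duplicate for 48 h in serum-free induction medium, 8 points from 100 uM top in half-log steps, 0.5% DMSO. GSTA2 mRNA was measured by TaqMan qRT-PCR, normalized to ACTB, GAPDH and POLR2A; bidirectional fit versus DMSO.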

Read-out in test [15]: Glutamate-cysteine ligase catalytic (GCLC), GCLC (gene 2729)
The experiment in a line: LTEA_HepaRG_GCLC: Life Technologies and Expression Analysis (LTEA) Assay for Glutamate-cysteine ligase catalytic (GCLC) using HepaRG (AID 2283498). An outline of the steps: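 Differentiated HepaRG cells exposed 48 h in serum-free induction medium, eight-point half-log series topping at 100 uM in 0.5% DMSO, duplicates. GCLC mRNA by qRT-PCR normalized to ACTB, GAPDH and POLR2A, fitted bidirectionally versus DMSO.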

Read-out in test [16]: growth arrest and DNA damage 45 (GADD45G), GADD45G (gene 10912)
The experiment in a line: LTEA_HepaRG_GADD45G: Life Technologies and Expression Analysis (LTEA) Assay for growth arrest and DNA damage 45 (GADD45G) using HepaRG (AID 2283499). An outline of the steps:
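Gain or loss of GADD45G mRNA, quantified by TaqMan qRT-PCR against three housekeeping genes, is fitted in both directions relative to 0.5% DMSO. Human HepaRG cultures receive test chemical for 48 h at up to 100 uM.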

Read-out in test [17]: Glutamate-cysteine ligase regulatory (GCLM), GCLM (gene 2730)
The experiment in a line: LTEA_HepaRG_GCLM: Life Technologies and Expression Analysis (LTEA) Assay for Glutamate-cysteine ligase regulatory (GCLM) using HepaRG (AID 2283500). The method, boiled down: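 Differentiated HepaRG cells exposed 48 h in serum-free induction medium to eight half-log concentrations up to 100 uM (0.5% DMSO). GCLM mRNA by TaqMan qRT-PCR, normalized to ACTB, GAPDH and POLR2A; bidirectional fit versus DMSO.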

Read-out in test [18]: CYP2C9 (gene 1559)
The experiment in a line: LTEA_HepaRG_CYP2C9: Life Technologies and Expression Analysis (LTEA) Assay for CYP2C9 using HepaRG (AID 2283484). The method, boiled down:
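Differentiated human HepaRG cells in serum-free induction medium were exposed 48 h to chemicals in 8-point half-log series from 100 uM (0.5% DMSO), in duplicate. CYP2C9 mRNA was measured by qRT-PCR, normalized to ACTB/GAPDH/POLR2A, with bidirectional fitting versus DMSO.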

Read-out in test [19]: Early growth response protein 1 (EGR1) transcription factor, EGR1 (gene 1958)
The experiment in a line: LTEA_HepaRG_EGR1: Life Technologies and Expression Analysis (LTEA) Assay for Early growth response protein 1 (EGR1) transcription factor using HepaRG (AID 2283490). An outline of the steps: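 Differentiated HepaRG cells in serum-free induction medium exposed 48 hours, duplicate, to 8 half-log concentrations up to 100 uM in 0.5% DMSO. EGR1 mRNA measured by TaqMan qRT-PCR, normalized to ACTB, GAPDH, POLR2A; bidirectional fit versus DMSO.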

Calls of active or inactive are those of the source. The calls were made as follows: active = hit-call score of the fitted dose curve at least 0.9, where 1 is the maximum; inactive = score below 0.9.

Sequence of Cytochrome P450 3A7 (Homo sapiens) (P24462 whole entry, looked up): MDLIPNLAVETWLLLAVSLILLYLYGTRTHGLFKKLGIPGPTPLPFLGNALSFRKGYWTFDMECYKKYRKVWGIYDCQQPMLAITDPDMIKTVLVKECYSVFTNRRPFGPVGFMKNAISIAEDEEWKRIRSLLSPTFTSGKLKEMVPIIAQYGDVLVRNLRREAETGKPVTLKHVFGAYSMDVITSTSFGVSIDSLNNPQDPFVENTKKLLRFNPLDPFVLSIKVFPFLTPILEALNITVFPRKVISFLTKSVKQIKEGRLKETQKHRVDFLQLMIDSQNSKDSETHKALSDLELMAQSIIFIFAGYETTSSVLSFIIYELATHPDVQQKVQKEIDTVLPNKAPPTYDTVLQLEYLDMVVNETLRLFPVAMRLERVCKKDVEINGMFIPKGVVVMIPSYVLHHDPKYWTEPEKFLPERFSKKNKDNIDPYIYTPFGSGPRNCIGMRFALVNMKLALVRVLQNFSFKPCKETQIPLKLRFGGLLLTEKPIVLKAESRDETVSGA
Sequence of Cytochrome P450 2C19 (Homo sapiens) (P33261 whole entry, looked up): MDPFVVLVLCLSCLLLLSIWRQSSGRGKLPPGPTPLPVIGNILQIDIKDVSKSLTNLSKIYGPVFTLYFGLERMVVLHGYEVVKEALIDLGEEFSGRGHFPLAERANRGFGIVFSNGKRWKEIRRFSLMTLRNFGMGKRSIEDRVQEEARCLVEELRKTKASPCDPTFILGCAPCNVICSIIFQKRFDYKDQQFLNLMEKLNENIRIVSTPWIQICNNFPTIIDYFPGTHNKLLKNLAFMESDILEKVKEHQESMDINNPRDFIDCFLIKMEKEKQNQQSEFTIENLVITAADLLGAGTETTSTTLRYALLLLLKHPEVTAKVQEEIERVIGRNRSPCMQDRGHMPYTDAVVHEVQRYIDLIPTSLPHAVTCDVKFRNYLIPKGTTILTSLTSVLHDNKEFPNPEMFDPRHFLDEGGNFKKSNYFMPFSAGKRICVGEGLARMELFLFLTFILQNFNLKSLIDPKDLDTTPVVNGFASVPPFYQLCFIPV

Consider `Cc1nccn1-c1ccc(Sc2cccc(C3(C(N)=O)CCOCC3)c2)cc1`, for which the AC50 in test [1] was 9.76 µM (active); in test [2], 10.7 µM (active); in [3], 12.6 µM (active); in test [4], 6.52 µM (active); in test [5], 4.94 µM (active); in [6] it was 4.47 µM (active). In addition, the AC50 is 32.8 µM (active) in test [7]; 10.4 µM (active) in [9]; 19.5 µM (active) in test [10]; 11.6 µM (active) in test [11]; 6.16 µM (active) in [12]; 15.1 µM (active) in test [13]. Also, the AC50 in test [14] is 10.7 µM (active); in test [16] it was 4.69 µM (active); in [17] it was 7.4 µM (active). For the same compound, the result in test [8] and in [15] was inactive.

As to `COCc1nnc(-c2ccc[n+]([O-])c2)n1-c1c(Cl)c(Cl)cc2[nH]c(=O)c(=O)[nH]c12`, the AC50 in test [1] was 14.6 µM (active). The outcome in test [2], in test [3], in test [18], in [6], in [7] and in test [8] was inactive. The result in [9], in test [10], in test [11], in test [12], in [13] and in test [14] was inactive. Besides, the call in test [15], in test [16] and in test [17] was inactive.

On to `Cn1cc[nH]c1=S`, for which the call in [1], in [2], in test [3], in test [18], in [4] and in [6] was inactive. The compound was called inactive in test [7], in [19], in test [8], in test [11], in [12] and in test [13]. The call in test [14], in [15], in [16] and in [17] was inactive.

As for `CCCCCCCC/C=C\CCCCCCCC(=O)OC[C@@H](O)[C@H]1OC[C@H](O)[C@H]1O`, the compound was called inactive in test [1], in test [2], in [3], in test [4], in test [6] and in test [7]. In addition, the call in test [19], in test [8], in test [9], in test [10], in test [11] and in test [12] was inactive. The outcome in test [13], in test [14], in [15], in [16] and in test [17] was inactive.
